Each structure is given as a SMILES string. About 300 (0.083%) of roughly 360,000 compounds were called active. No stated cut-off is given here; in the data, active means activation above about 40%; inconclusive means between about 15% and that limit; inactive means weaker than that. Only a selection was taken, and actives are over-represented in it overall.

Chain of D(2) dopamine receptor (Homo sapiens) (P14416 whole entry, looked up): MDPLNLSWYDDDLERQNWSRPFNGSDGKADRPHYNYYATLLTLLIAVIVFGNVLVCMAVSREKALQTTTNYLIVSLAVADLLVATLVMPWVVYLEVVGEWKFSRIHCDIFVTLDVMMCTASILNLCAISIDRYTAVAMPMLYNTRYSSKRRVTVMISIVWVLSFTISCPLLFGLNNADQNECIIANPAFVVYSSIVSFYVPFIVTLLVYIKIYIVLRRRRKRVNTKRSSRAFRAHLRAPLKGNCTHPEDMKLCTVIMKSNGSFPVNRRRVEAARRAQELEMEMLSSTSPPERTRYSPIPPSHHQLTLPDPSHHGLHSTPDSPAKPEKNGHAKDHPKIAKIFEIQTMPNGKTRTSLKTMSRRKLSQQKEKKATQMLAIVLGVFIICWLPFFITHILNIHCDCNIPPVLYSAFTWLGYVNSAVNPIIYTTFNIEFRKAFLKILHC

In this assay the target is D(2) dopamine receptor (Homo sapiens) (UniProt P14416). In words: Beta-Arrestin HTS for Positive Allosteric Modulators of the Human D2 Dopamine Receptor: Agonists. The note with it: DiscoveRx PathHunter D2 beta-arrestin, luminescence, 90 min; stronger effect = higher value; 100% = 57 uM dopamine signal. The source says:
There is great interest in identifying small molecule ligands for G-protein coupled receptors (GPCRs) as nearly 50% of all FDA-approved drugs target these important receptor proteins. […] Amongst the dopamine receptors (DARs), the D2 is arguably one of the most validated drug targets in neurology and psychiatry. For instance, all receptor-based antiparkinsonian drugs primarily work via stimulating the D2 DAR, whereas all FDA-approved antipsychotic agents are antagonists of this receptor. The D2 DAR is also therapeutically targeted in other disorders such as restless legs syndrome, tardive dyskinesia, Tourette's syndrome, and hyperprolactinemia.
To this end, a miniaturized qHTS screen was developed to be screened against the Molecular Libraries Small Molecule Repository (MLSMR). This assay seeks to identify agonists against the D2 DAR.
NIH Molecular Libraries Probe Production Network [MLPCN]
NIH Chemical Genomics Center [NCGC]
PI Name: David Sibley, National Institutes of Neurological Disorders and Stroke
DiscoveRx D2 cells were thawed from frozen stock and seeded at 2,100 cells/ 3 uL/well media (DiscoveRx Plating Reagent 2) with MultiDrop Combi dispenser (Thermo Scientific, Logan, UT) onto white tissue culture treated 1536-well Aurora plates (Brooks Automation, Chelmsford, MA) and allowed to attach overnight at 37 deg C, 5% CO2. Next, 23 nL/well of compound solutions in DMSO were added with a pintool transfer (Kalypsis, San Diego, CA). As the positive control, 1 uL/well dopamine (EC100, 57 uM final concentration) diluted in buffer (HBSS + 10 mM HEPES + SMB + 0.1% Tween-20) was dispensed to 1 column of each plate. The rest of the plate was dispensed with buffer only, 1 uL/well as well. The cells were stimulated by compounds or dopamine control for 90 minutes at 37 deg C, 5% CO2, after which 1.5 ul/well of DiscoveRx detection reagent was added with BioRAPTR FRD dispenser. The detection reagent was prepared by mixing of Galacton Star Substrate, Emerald II solution and PathHunter buffer (supplied by the assay kit) together at 1:5:19 proportion accordingly just prior to dispensing. The plates were incubated at ambient temperature for 1 hour and then the luminescent signal was read on ViewLux plate reader (PerkinElmer, Waltham, MA).
As for `CC(OC(=O)CNS(=O)(=O)/C=C/c1ccccc1)C(=O)Nc1ccc(S(=O)(=O)N2CCCC2)cc1` (stereo not given), the activation is 0.137% (inactive).
For `CN(C)C(=O)CCC(=O)N1CCCCC1C(=O)Nc1ccc(Oc2ccccc2F)cc1` (stereo not given), the activation is -8.59% (inactive).
In the case of `CN(C(=O)c1cccc(NC(=O)Cc2ccc(NC(=O)C3CCCN(C(=O)C4CCCC4)C3)cc2)c1)C1CCC1` (stereo not given), the activation was 1.94% (inactive).
On to `COCCNc1nc(NCc2ccc(NC(C)=O)cc2)c2sccc2n1`, for which the activation is 67.7% (active).
With `O=C1c2ccccc2C(=O)N1CCC(O)C[N+](=O)[O-]` (stereo not given), the activation was -2.92% (inactive).
On to `O=C(CSc1ccccn1)Nc1nc2c(ccc3ccccc32)s1`, for which the activation was -0.569% (inactive).
For the compound `O=C1CCC(C(=O)N2CCCCO2)CN1Cc1cccc(C(F)(F)F)c1` (stereo not given), the activation is 1.46% (inactive).
To `CN(CCc1ccccn1)C1CCCN(S(=O)(=O)c2ccccc2Cl)C1` (stereo not given) belongs 4.32% (inactive); to `COc1ccc(C(C)(O)c2nc(-c3ccc(C)c(C)c3)cs2)cc1` (stereo not given), 0.66% (inactive).
Then `Cc1ccc(CN2CCN(c3ncccn3)CC2)c(C)c1`, with 101% (active); and `CCCCc1nccn1CCn1ccnc1CCCC`, with -1.34% (inactive).
Then `CCCOc1cc(C)c(S(=O)(=O)n2nnc3ccccc32)cc1C`, with 2.16% (inactive); and `CC(=O)Nc1cccc(/C(C)=N/NC(=O)c2c(-c3ccccc3Cl)noc2C)c1`, with -0.376% (inactive); and `O=c1onc(-c2c(F)cccc2F)n1-c1ccccc1Cl`, with 58.1% (active).
As to `CCOc1cc(CN2CCCC(CO)(Cc3ccc(F)cc3F)C2)ccc1OC` (stereo not given), the activation was -5.13% (inactive).
Then `Cc1ccc2cccc(S(=O)(=O)N3CCN(c4ccccc4F)CC3)c2n1`, with 1.48% (inactive); and `CCn1cc(CNC(=O)c2cc([N+](=O)[O-])c(C)c([N+](=O)[O-])c2)cn1`, with 1.34% (inactive).
To `CC1CCc2c(sc3c2C2=NS(=O)(=O)CCN2C=N3)C1` (stereo not given) belongs -1.75% (inactive); to `CCCCC(=O)N(C)c1c(CC)nc2c(OCc3ccc(S(C)(=O)=O)cc3)cccn12`, -2.46% (inactive).
To `CC(=O)NC(c1ccccc1)c1nc(-c2ccccc2C)cs1` (stereo not given) belongs 73.4% (active); to `O=C(O)C1CCN1C1CCCCC1` (stereo not given), -0.715% (inactive).
Regarding `O=C(CN1CCOCC1)Nc1c2c(nc3c1CCC3)CCC2`, the activation is -3.04% (inactive).
Then `CCOc1ccc(NC(=O)CN(C)C(=O)c2c(C)noc2C)cc1OCC`, with -1.71% (inactive); and `CC1(C)C(=O)C2(CCCCC2)C(=O)OC1c1cccs1` (stereo not given), with -2.99% (inactive); and `CN(C)c1ccc(CNC2C3CC4CC(C3)CC2C4)cc1` (stereo not given), with -0.168% (inactive).
